# Measured values: PubChem BioAssay (NCI)
# This is part of a sample that, as a whole, favours compounds with a hit. Of some 83,000 tested, about 20% had one in any assay.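 Single-concentration screen, 48 h exposure, 96-well plates. Endpoint: percent growth. Below 10 = active.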 Calls of active or inactive are those of the source.
# Test system: ACHN renal
# Assay: NCI-60 one-dose screen, 48 h (100 = growth as untreated, 0 = no growth, -100 = all killed)
# Details: 10 µM unless noted
# Protocol: Growth inhibition of the ACHN human tumor cell line is measured as a screen for anti-cancer activity. Cells are grown in 96 well plates and exposed to the test compound for 48 hours. Compounds are tested at a single concentration, which is 10^-5 M for most compounds. The reported endpoint is percent growth (GI% or GIPRCNT), where numbers from 0 - 100% represent growth inhibition, and numbers from -100% - 0 represent cell death. For example, a value of 40 represents 60% growth inhibition. A value of 0 means no net growth occurred over the course of the experiment. A value of -40 indicates 40% of cells at the beginning of the experiment died by the end of the experiment. A value of -100 means all cells are dead at the end of the experiment.
# NCI-60 Human Tumor Cell Lines Screen was performed using the standard one-dose NCI protocol, which is described in more detail at https://dtp.cancer.gov/discovery_development/nci-60/default.htm.
# Compounds with GIPRCNT values below 10 were considered active. Activity score was based on GIPRCNT using the following formula: […]
# Score is 0 for GIPRCNT values of 100 or above, 50 for GIPRCNT values of 0, and 100 for GIPRCNT values of -100.
row,SMILES,growth
1,CN1CCN(Cc2ccc(NC(=O)c3[nH]ncc3Nc3ncnc4sc5c(c34)CCCC5)cc2)CC1,-100% (active)
2,COC(=O)[C@@H](OC)[C@@H]1Cc2cc3cc(OC4CC(OC5CC(O)C(O)C(C)O5)C(O)C(C)O4)c(C)c(O)c3c(O)c2C(=O)[C@H]1OC1CC(OC2CC(OC3CC(C)(O)C(O)C(C)O3)C(O)C(C)O2)C(O)C(C)O1 (stereo not given in full),4.79% (active)
3,C=CCN(/C=C1/C(=O)O[C@H](COC)[C@@]2(C)C1=C(O)C(=O)C1=C2[C@H](OC(C)=O)C[C@]2(C)C(=O)CC[C@@H]12)CC=C,24.7% (inactive)
4,COc1cc2c(Oc3ccc(NC(=O)C4(C(=O)Nc5ccc(F)cc5)CC4)cc3F)ccnc2cc1OCCCN1CCOCC1,-4.14% (active)
5,O=C1CC(c2cccc(F)c2)c2c(n[nH]c2-c2ccc(Cl)cc2)N1 (stereo not given),90% (inactive)
6,COc1ccc(-c2cnc(-c3ccc(Cl)cc3)[nH]2)cc1OC,103% (inactive)
7,Cc1ccc(NC(=O)c2ccc(CN3CC[C@H](N(C)C)C3)c(C(F)(F)F)c2)cc1Nc1nccc(-c2cncnc2)n1,1.22% (active)
8,CCCCCCCCCNCCCCCCCCC,81.5% (inactive)
9,CC(C)c1cc(CNc2nc(Nc3cc(C4CC4)[nH]n3)cc(N3CCN(C)CC3)n2)on1,8.49% (active)
10,O=C(Cc1ccccc1)Nc1nnc(NC2CCN(c3nnc(NC(=O)Cc4ccccc4)s3)CC2)s1,103% (inactive)
11,COC(=O)C1=C(C(=O)OC)C23C=C(C)C1C2=C(C)C1(CC1)[C@@](C)(O)C3=O (stereo not given in full),3.21% (active)
12,O=C1CC(c2ccc3c(c2)OCO3)c2ncn(-c3ccc(Cl)cc3)c2N1 (stereo not given),53.9% (inactive)
13,COC(=O)[C@]12CC[C@@H](C)[C@H](C)[C@@H]1C1=CC[C@@H]3[C@@]4(C)C[C@@H](OC(=O)/C=C/c5ccccc5)[C@H](O)[C@@](C)(CO)[C@@H]4[C@H](O)C[C@@]3(C)[C@]1(C)CC2,3.47% (active)
14,CC[C@@H]1C(=O)N(C)c2cnc(Nc3ccc(C(=O)NC4CCC(N5CCN(CC6CC6)CC5)CC4)cc3OC)nc2N1C(C)C (stereo not given in full),-3.77% (active)
15,CCc1nc2cc(/C=C/C(=O)NO)ccc2c(=O)n1CCc1ccc(F)cc1,-26.5% (active)
16,CNc1ncc2cc(-c3cc(NC(=O)NCCC(C)(C)C)c(F)cc3C)c(C)nc2n1,5.23% (active)
17,C=CCCCOC1[C@H](OCc2ccccc2)C(OCc2ccccc2)C(OC)O[C@@H]1CNC(=O)c1cccc(I)c1 (stereo not given in full),32.9% (inactive)
18,C[C@@H](Oc1cc(-c2cnn(C3CCNCC3)c2)cnc1N)c1c(Cl)ccc(F)c1Cl,-45.9% (active)
19,N#Cc1c(-c2ccc(C(F)(F)F)cc2)cc(NCC2CCS(=O)(=O)CC2)n2c1nc1ccccc12,86.8% (inactive)
20,Clc1ccc(/C=C/c2cc(N3CCOCC3)c3cc(Cl)c(Cl)cc3n2)cc1,94.3% (inactive)

row,SMILES,growth
1,C=C1C(=O)O[C@H]2[C@H]1CC/C(CNC(=O)c1cc3cc(OC)ccc3[nH]1)=C\CC[C@@]1(C)O[C@@H]21,-76.2% (active)
2,O=C(Cc1ccc(-c2ccc(OCCN3CCOCC3)cc2)cn1)NCc1ccccc1,22.1% (inactive)
3,Cc1cc(N(CCNc2ccnc3cc(Cl)ccc23)Cc2ccc3c(c2)OCO3)nc(N2CCN(C)CC2)n1,-20.6% (active)
4,Cc1cc2c(-c3nc4ccccn4c3NC3CCCCC3)c(O)c(O)cc2c(O)c1-c1c(C)cc2c(-c3nc4ccccn4c3NC3CCCCC3)c(O)c(O)cc2c1O,18.8% (inactive)
5,CC(C)(C)c1nc(-c2cccc(NS(=O)(=O)c3c(F)cccc3F)c2F)c(-c2ccnc(N)n2)s1,59.3% (inactive)
6,Cc1cc(N2CCCC2)nc(N(CCCNc2ccnc3cc(Cl)ccc23)Cc2ccc3c(c2)OCO3)n1,-10.7% (active)
7,C=C1C(=O)O[C@H]2[C@H]1CC/C(Cn1cc(-c3cc(C)c(C)cc3C)nn1)=C\CC[C@@]1(C)O[C@@H]21,-86.7% (active)
8,COc1ccc2c(CCCC(c3ccccc3)c3ccccc3)c3[n+](cc2c1OC)CCc1cc2c(cc1-3)OCO2,11.6% (inactive)
9,Cc1cccc(Cl)c1NC(=O)c1cnc(Nc2cc(N3CCOCC3)cc(N3CCOCC3)c2)s1,-7.5% (active)
10,O=C(NC1CCNCC1)c1[nH]ncc1NC(=O)c1c(Cl)cccc1Cl,66.5% (inactive)
11,ClCc1ccc(-c2ccc(Cn3cnc4c(Cl)nc(Cl)nc43)cc2)cc1,-21% (active)
12,C=CC[n+]1c(/C=C2\Sc3ccccc3N2C)sc(-c2ccccc2)c1-c1ccccc1,8.86% (active)
13,CC1=CC2c3oc(-c4ccccc4)c(C(=O)c4ccccc4)c3CNC2C=C1 (stereo not given),87.4% (inactive)
14,CCN1CCN(c2cc(C)nc(N(CCCNc3ccnc4cc(Cl)ccc34)Cc3ccc4c(c3)OCO4)n2)CC1,-0.628% (active)
15,O=C(N/N=C/c1ccc(Cl)cc1)c1cc(-c2cc3ccccc3o2)nn1-c1ccccc1,93.5% (inactive)
16,CCOc1ccc(N=C(C)Nc2ccc(OCC)cc2)cc1,99.5% (inactive)
17,O=C(Nc1cccc(Cl)c1)Nc1ncc(CCNc2ncnc3ccsc23)s1,26.8% (inactive)
18,Cc1cccc(NC(=O)[C@@H]2c3ccccc3C(=O)N(c3ccc(Cl)cc3)[C@H]2c2ccc(Cl)cc2)n1,52% (inactive)
19,CCN(CCN(C)C)C(=O)CNCc1cc(C(N)=O)ccn1,108% (inactive)
20,Cc1cc(-c2cc(O)ccc2Cl)cc2nnc(Nc3ccc(OCCN4CCCC4)cc3)nc12,-92.7% (active)
